This excerpt belongs to a sample that is enriched for hits.
Pf Dd2 inh: inhibitors of Plasmodium falciparum Dd2 growth; P. falciparum Dd2 growth, SYBR Green, 72 h; Potency, µM (top dose mostly 28.9 µM), for inactives: at the top dose activity, negative = inhibition, hits mostly inhibitors; 4.3% of 120,000 active; AID 1347417; active means well fitted inhibition curve with a large enough effect;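 further: plate controls were DMSO vehicle for no effect and reference drug for full effect; nearly all actives have a fitted effect of over 65% in size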
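Infected erythrocytes (Dd2, 0.3% parasitemia, 2.5% hematocrit final) are added to compound in RPMI-1640/Albumax II medium, grown 72 h at 37C in low oxygen, then lysed with saponin/Triton-X containing SYBR Green and read by fluorescence.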
The depositor's hits bear a star; i = inactive; [ ] = another dose, or the depositor's remark. Potency means the concentration at half of the fitted maximal effect.

SMILES	Pf Dd2 inh
CCN(CC)c1cc(C)c2cc(NC(=O)c3cccc(OC)c3)ccc2n1	i
O=C(Cc1cccc(F)c1)N1CC(Oc2ccc(-c3nc(-c4ccccc4)no3)cc2)C1	18.9%[5.79 µM]
O=C(Nc1ccc(-c2nnc3n2CCCC3)cc1)c1cc(-c2ccccc2)n[nH]1	14.1µM*
CCn1cc(S(=O)(=O)c2cccc(Cl)c2)c(=O)c2cc(F)c(N3CCC(C)CC3)cc21	i
Cc1nnc([C@H]2CCN(Cc3cc4ccccc4o3)C2)o1	i
CCCCC(=O)NC1CCN(c2cnn(C)c(=O)c2)CC1	6.7%
CC(C)COc1ccc(C2=NC(c3ccncc3)=Nc3ccc(F)cc3N2)cc1	-2.4%
O=C(CC(F)(F)F)NCCc1noc(-c2cccnc2)n1	31.4%
CCc1nc(CN2CCCC(CO)(CC3CC3)C2)cs1 (stereo not drawn)	12.6µM*
O=C(NC1CCc2n[nH]c(=O)n2CC1)c1ccoc1 (stereo not drawn)	24.3%
CCn1c(=O)n(CC)c2cc(NC(=O)[C@H]3CC[C@@H](N)C3)c(C)cc21	8.3%
COc1ccc2nc(C[C@@H]3C[C@@H](C(C)C)[C@H](CNC(=O)[C@@H]4CCCC[C@@H]4C(=O)O)C=C3C)[nH]c2c1	-24.3%
CCn1c(=O)cc(OCC(=O)N2CCN(c3cccc(C)c3C)CC2)c2ccccc21	45.5%
COc1ccc(-c2nnc(SCC(=O)N3CCC(C)CC3)o2)cc1	-12.7%
O=C(Cc1ccsc1)NC1CCc2nnc(C3CC3)n2CC1 (stereo not drawn)	2.6%
CC(C)c1noc(-c2cn(C3CCN(C(=O)c4cccc(C(F)(F)F)c4)C3)nn2)n1 (stereo not drawn)	10µM*
COc1ccc(-c2noc(N3CCC(C(=O)N4CCN(c5cccc(C)c5C)CC4)CC3)n2)cc1	32.4%
COc1ccc(C(=O)N2CCCCC2c2nc(CCOCC3CCOCC3)no2)cc1F (stereo not drawn)	-15.6%
O=C1NC2(CCN(C(=O)Cc3ccccc3)C2)OCc2ccccc21 (stereo not drawn)	i
CCOc1ccccc1C(=O)N[C@@H]1CN(Cc2cccnc2)C[C@H]1CN(C)C	-36.8%
Cc1ccc2c(CNCc3cccc(Cl)c3)c(C(=O)O)n(Cc3ccc(F)cc3Cl)c2c1	34.0%
COCC(=O)N1CCCC(C(=O)N2CCN(c3ccc(F)cc3)CC2)CCNC(=O)CC1 (stereo not drawn)	5.1%
Cc1ccc(-c2ccc3nnc(CNC(=O)c4ccco4)n3n2)cc1	-2.0%
COc1cccc(NC(=O)[C@@H]2C[C@@H](c3cccc(C(F)(F)F)c3)N(C)C2)c1	-15.3%[44.1 µM]
COc1cccc(CNCCSc2nnnn2C)c1OCc1ccc(Cl)cc1Cl	i
SMILES	Pf Dd2 inh
CN(C)C[C@@H]1CN(C2CCOCC2)C[C@H]1NC(=O)c1cnco1	24.5%
O=C1c2[nH]nc(-c3ccccc3)c2C(c2ccccc2)N1c1cccc(C(F)(F)F)c1 (stereo not drawn)	i
CCOc1ccc(NC(=O)Nc2nnc(N3CCCCC3C)s2)cc1 (stereo not drawn)	11.2µM*
CCCn1nccc1S(=O)(=O)N[C@@H]1CCOC[C@H]1Oc1ccccn1	-4.6%
O=C(C[C@@H]1C[C@H]2O[C@H](CNCc3cnccc3Cl)[C@@H](O)[C@H]2O1)N1CCOCC1	12.9%[44.1 µM]
CCc1ccc(NC(=O)CN(c2ccc(Cl)cc2)S(=O)(=O)c2ccsc2C(=O)OC)cc1	11.2µM*
Cc1ccc(Cn2c(C(=O)O)c(CNCc3ccc(OC(C)C)cc3)c3ccc(C)cc32)cc1	11.2µM*
CC1(c2cccnc2)N(Cc2ccccc2)C(=O)OC12CCN(C(=O)C1CCC1)CC2 (stereo not drawn)	-17.4%[44.1 µM]
CCc1ccc(NC(=O)N(Cc2ccc(C)cc2)Cc2cccn2-c2nnc(N3CCCC3=O)s2)cc1	12.6µM*
CCN1C(=O)CCN(CC2CCCCC2)CC12CCOCC2	3.55µM*
O=C1CC(c2ccccc2)N(Cc2ccncc2)CCCN(C(=O)C2CCCCC2)CCN1 (stereo not drawn)	-25.6%
CCCN1CCN(CCCNC(=O)c2cc3c(Cl)nc4ccccc4c3s2)CC1	10µM*
CN1CC(=O)N(c2ccccc2)Cc2c(NCc3ccc(F)cc3)ncnc21	-15.2%
COc1cccc(C(=O)N2CC(F)(F)C[C@H]2c2nc(C)no2)c1OC	i
CCCOc1ccc(C(=O)N(Cc2ccco2)Cc2ccco2)cc1	24.2%
Cn1nc(C(=O)NC2CCCc3c2[nH]c2ccccc32)c2ccccc2c1=O (stereo not drawn)	7.08µM*
Fc1ccc(CCNc2nccc(-c3cccnc3)n2)cc1	-27.2%
COCC(=O)N(C1CCOCC1)C1CCN(C(=O)c2cccc(C)c2)CC1	-24.6%
Cc1cc(Cn2cc3c4c(cccc42)[C@H](CC(C)C)N[C@H](C(=O)O)C3)no1	i
C=CCc1ccccc1OCCN(C)Cc1cnc2ccccc2n1	4.7%
Clc1ccc(-c2cnc([C@@H]3COCCN3C3CCNCC3)[nH]2)s1	i
O=C(NCCc1ccccc1)C1CCCN(C2CCN(Cc3ccncc3)CC2)C1 (stereo not drawn)	10µM*
CCOc1ccccc1CN1CCN(c2ccnc(N)n2)CC1CCO (stereo not drawn)	i
OC[C@H]1CCN(c2ccnc3c(C(F)(F)F)cccc23)C[C@H]1O	-21.9%
CCOc1ccc(-n2c(SCC(=O)Nc3ccc4c(c3)OCCO4)nc3c([nH]c4ccccc43)c2=O)cc1	i
SMILES	Pf Dd2 inh
Cc1[nH]ncc1CNC(=O)c1ccc(CC2CCN(S(C)(=O)=O)CC2)cc1	0.2%
CC(=O)N1CC2(CCN(Cc3ccccn3)C2)Cc2ccccc21 (stereo not drawn)	-1.0%
COc1ccc(NC(=O)c2cnn(-c3ccc(F)cc3F)c2C2CCN(C(=O)OC(C)(C)C)CC2)cc1Cl	7.94µM*
COc1cc2c(C(=O)N3CCN(c4ccc(C)cc4)C(C)C3)cn(CC(C)C)c(=O)c2cc1OC (stereo not drawn)	8.91µM*
COCCn1ncc(N2CCCC(CC(=O)NCc3ccncc3)C2)cc1=O (stereo not drawn)	36.7%
CS(=O)(=O)N1C[C@H]2CCN(Cc3c(F)cccc3F)C[C@H]21	-20.9%
O=C1CN(C(=O)CCC(=O)N2CCCC(c3nc(C4CCOCC4)no3)C2)c2ccccc2N1 (stereo not drawn)	-13.4%
O=C(CC1CCCC1)Nc1ccc2ncnc(N3CCCCC3)c2c1	-3.1%
Oc1ccc(-c2nc(C3CC3)nc3c2CCN(Cc2ccccc2)CC3)cc1	-8.2%
CCOC(=O)C[C@@H]1C[C@@H](C(C)C)[C@H](CNC(=O)c2ccncc2)C=C1C	i
CCN(CC)Cc1cnc2c(C(=O)N3CCC(N4CCCC4)CC3)cnn2c1	-0.3%
O=C(c1ccn[nH]1)N1C[C@@H](COc2cccnc2)[C@H](c2ccncc2)C1	-22.8%
CCNC(=O)Nc1ccc(OCC(=O)N2CCN(c3cccc(OC)c3)CC2)nc1	-0.2%
CCc1cccc2c(C(CC(=O)NCCc3ccc(OC)c(OC)c3)c3cccc(OC)c3)c[nH]c12 (stereo not drawn)	-15.6%

Bioassay records: PubChem, National Center for Advancing Translational Sciences (NCATS)
